Screening results: PubChem, several laboratories
Only some compounds are listed: those with a hit (about 1.3% of all), similar ones and a draw of the others.
RAD52 anneal inh: blocks human RAD52 DNA annealing | inhibition, % at 18.7 µM | recombinant RAD52 DNA annealing, FRET fluorescence | 360,000 compounds, 0.46% hits | P43351;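 active = every replicate showing at least 50% inhibition; inconclusive = mean inhibition at least 50% but not in every replicate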
Target sequence (P43351 whole entry, looked up): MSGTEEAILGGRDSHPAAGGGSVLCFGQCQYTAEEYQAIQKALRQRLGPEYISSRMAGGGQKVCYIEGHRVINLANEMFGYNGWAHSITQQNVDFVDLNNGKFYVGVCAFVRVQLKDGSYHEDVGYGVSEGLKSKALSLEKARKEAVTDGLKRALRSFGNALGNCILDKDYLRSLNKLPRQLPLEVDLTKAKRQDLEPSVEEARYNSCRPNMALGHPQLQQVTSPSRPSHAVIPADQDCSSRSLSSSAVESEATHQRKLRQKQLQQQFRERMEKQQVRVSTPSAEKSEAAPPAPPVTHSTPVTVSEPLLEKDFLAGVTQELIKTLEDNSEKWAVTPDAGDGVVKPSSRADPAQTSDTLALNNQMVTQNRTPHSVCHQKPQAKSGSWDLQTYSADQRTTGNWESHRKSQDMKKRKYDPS
DNA FID counter: counter-screen for HCV NS3 helicase inhibitors: DNA intercalator displacement; AID 1845; DNA fluorescent intercalator displacement, fluorescence; inhibition, % at 7.9 µM; 290,000 compounds, 0.17% hits; in the data active = inhibition above about 37%;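 also: higher means more ethidium bromide displaced from hairpin DNA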
UBC13 polyUb: inhibitors of human UBC13 polyubiquitin chain formation; TR-FRET; 330,000 compounds, 0.47% hits; inhibition, % at 20 µM; P61088; AID 485273; in the data active = inhibition above about 45%, passing the limit was not always enough; inconclusive = no clear call, values can overlap the other calls
Target sequence (P61088 whole entry, looked up): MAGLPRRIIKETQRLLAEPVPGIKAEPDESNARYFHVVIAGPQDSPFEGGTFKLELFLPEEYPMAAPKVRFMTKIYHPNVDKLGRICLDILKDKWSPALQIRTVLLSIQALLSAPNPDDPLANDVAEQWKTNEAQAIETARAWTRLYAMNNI
RAD54 inh: blocks human RAD54 Holliday junction branch migration | inhibition, % at 10.4 µM | AID 602329 | 360,000 compounds, 0.14% hits | Q92698 | FAM/BHQ fluorescence;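 active = mean normalized replicate activity at least 40 and at least half of replicates scoring 40 or more; inconclusive = only one of the two criteria met; inactive = mean below 40 and under half of replicates reaching 40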;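 also: inhibitors cause a drop in the FAM fluorescence signal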
MIN6 prolif: inducers of beta-cell replication in MIN6 cells; 330,000 compounds, 0.29% hits; proliferation, % at 10 µM; MIN6 cells proliferation, ATPlite luminescence, 48 h; cells starved in 0.2% serum; 100% = growth in 10% serum;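 active = compounds whose signal lies at least 3.5 SD above the mean of all wells on their plate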
PREPL inhibitor: inhibitors of human prolyl oligopeptidase-like enzyme PREPL. Q4J6C6. recombinant PREPL, fluorescence polarization activity-based probe. inhibition, % at 5.96 µM. 320,000 compounds, 0.68% hits. AID 2751; in the data active = inhibition above about 43%
Rad54 DNA ctr: counter-screen for Rad54 inhibitors: DNA binding compounds; shares compounds with RAD54 inh; Acridine orange-DNA displacement, fluorescence polarization, 20 min; AC50, µM (highest dose often 35 µM); 460 compounds, 8% hits; AID 651673;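 active = signal drop giving an AC50 within twice the top valid tested concentration of each sample, actives reach about 35 µM in these data; inactive = activity opposite to expected, plus the rest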;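 also: polarization loss reports compound binding to salmon sperm DNA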
A number is an active result.

What do the screens show for `COc1ccc(COC(=O)C2=C(C)NC(=O)NC2c2ccc(O)c(OC)c2)cc1` (stereo not given)?
RAD52 anneal inh: inactive; DNA FID counter: inactive; UBC13 polyUb: inactive; RAD54 inh: inactive; MIN6 prolif: inactive; PREPL inhibitor: inactive

How did CC=Cc1ccc2n(c1=O)C[C@@H]1[C@@H](CO)[C@H](C(=O)NCCOC)[C@H]2N1Cc1ccccc1OC (mixture of isomers) do in these assays?
RAD52 anneal inh: inactive

Results for CCCC#Cc1cnc2c(c1)C(=O)N([C@@H](C)CO)C[C@H](C)[C@H](CN(C)C(=O)Nc1cc(F)ccc1F)O2 ?
RAD52 anneal inh: inactive; RAD54 inh: inactive

What do the screens show for `C[C@H]1CN([C@@H](C)CO)C(=O)c2cc(NC(=O)NC3CCCCC3)ccc2O[C@@H]1CN(C)C(=O)Nc1ccc(F)cc1`?
RAD52 anneal inh: inactive; RAD54 inh: inactive

Results for COc1ccc2c3c(n(C)c2c1)[C@H](CO)NCC31CN(Cc2ccccc2Cl)C1 ?
RAD52 anneal inh: inactive

What do the screens show for `CC(C)NC(=O)N[C@H]1CC[C@H](CC(=O)O)O[C@H]1CO`?
RAD52 anneal inh: inactive; RAD54 inh: inactive

Results for CCOC(=O)c1cc(-c2ccncc2)nc2c1c(C)nn2-c1ccccn1 ?
DNA FID counter: inactive; UBC13 polyUb: inactive; RAD54 inh: 65; MIN6 prolif: inactive; PREPL inhibitor: inactive; Rad54 DNA ctr: inactive

What do the screens show for `COc1ccc(NC(=O)Nc2ccc3c(c2)C(=O)N([C@@H](C)CO)C[C@H](C)[C@H](CN(C)C(=O)Nc2ccccc2)O3)cc1`?
RAD52 anneal inh: inactive; RAD54 inh: inactive

How did COc1ccccc1S(=O)(=O)N[C@@H]1C=C[C@H](CC(=O)NCc2cc(F)cc(F)c2)O[C@H]1CO do in these assays?
RAD52 anneal inh: inactive; RAD54 inh: inactive

What do the screens show for `CSc1nc(SCC(N)=O)c2c3c(sc2n1)CN(C)CC3`?
DNA FID counter: inactive; UBC13 polyUb: inactive; RAD54 inh: 59; MIN6 prolif: inactive; PREPL inhibitor: inactive; Rad54 DNA ctr: inactive

Results for COc1ccc2c(c1)c1ncn(CCN3CCCCC3)c(=O)c1n2C ?
DNA FID counter: inactive; UBC13 polyUb: inactive; RAD54 inh: 52; MIN6 prolif: inactive; PREPL inhibitor: inactive; Rad54 DNA ctr: inactive

Results for Cc1cccn2c(=O)c3cc(C(=O)NCc4ccccc4)c(=N)n(CCCN4CCOCC4)c3nc12 ?
RAD52 anneal inh: inactive; RAD54 inh: 61; Rad54 DNA ctr: inactive

How did CCNC(=O)c1cc2c(=O)n3cccc(C)c3nc2n(CCc2ccccc2)c1=N do in these assays?
DNA FID counter: inactive; UBC13 polyUb: inactive; RAD54 inh: 50; MIN6 prolif: inactive; PREPL inhibitor: inactive; Rad54 DNA ctr: inactive

What do the screens show for `COc1ccc(CN(Cc2ccc(C(=O)O)cc2)C(=S)Nc2cccc(C)c2)cc1OC`?
RAD52 anneal inh: inactive; DNA FID counter: inactive; UBC13 polyUb: inactive; RAD54 inh: inactive; MIN6 prolif: inactive; PREPL inhibitor: inactive

How did CN(C)CCCNC(=O)C[C@@H]1CC[C@H]2[C@@H](COc3ccc(NS(C)(=O)=O)cc3C(=O)N2C)O1 do in these assays?
RAD52 anneal inh: inactive; RAD54 inh: inactive

What do the screens show for `Cc1cccc(CN2C(=O)/C(=C\c3ccc(C(=O)NCCN4CCOCC4)cc3)Sc3ccccc32)c1`?
DNA FID counter: inactive; UBC13 polyUb: inactive; RAD54 inh: inactive; MIN6 prolif: inactive; PREPL inhibitor: inactive

How did COc1cccc2sc3ccc(NCCC4CCCN4C)cc3c(=O)c12 (stereo not given) do in these assays?
RAD52 anneal inh: inactive; DNA FID counter: inactive; UBC13 polyUb: inactive; RAD54 inh: 61; MIN6 prolif: inactive; PREPL inhibitor: inactive; Rad54 DNA ctr: inactive

Results for Cc1c(-c2cc(Br)ccc2O)nc2cc3c(cc2c1C)OCO3 ?
RAD52 anneal inh: inactive; DNA FID counter: inactive; UBC13 polyUb: inactive; RAD54 inh: inconclusive; MIN6 prolif: inactive; PREPL inhibitor: inactive; Rad54 DNA ctr: inactive

Results for Cn1c(NCCN2CCCC2)nc2cc(-c3ccsc3)sc2c1=O ?
RAD52 anneal inh: inactive; RAD54 inh: 58; Rad54 DNA ctr: inactive

How did CCOc1ccc2[nH]c3c(NCCN(C)C)ncnc3c2c1 do in these assays?
RAD52 anneal inh: 65; DNA FID counter: inactive; UBC13 polyUb: inactive; RAD54 inh: inconclusive; MIN6 prolif: inactive; PREPL inhibitor: inactive; Rad54 DNA ctr: inactive

How did NCc1csc(Nc2nncc3ccccc23)n1 do in these assays?
RAD52 anneal inh: inactive; RAD54 inh: 75; Rad54 DNA ctr: inactive

What do the screens show for `COc1ccc(CNc2nc(-c3ccccc3)nc3ccccc23)cc1OC`?
RAD52 anneal inh: inactive; DNA FID counter: inactive; UBC13 polyUb: inactive; RAD54 inh: inactive; MIN6 prolif: inactive; PREPL inhibitor: inactive

How did CCNC(=O)[C@H]1[C@H](CO)[C@H]2Cn3c(ccc(-c4cccnc4)c3=O)[C@H]2N1Cc1ccccc1 do in these assays?
RAD52 anneal inh: inactive; RAD54 inh: inactive

How did COc1ccc2c3c(n(C)c2c1)[C@H](CO)NCC31CCN(Cc2cc(F)ccc2F)CC1 do in these assays?
RAD52 anneal inh: inactive

How did COc1cc(NC(=O)CN2C(=O)NC(C)(c3ccccc3)C2=O)c(C)cc1[N+](=O)[O-] (stereo not given) do in these assays?
DNA FID counter: inactive; UBC13 polyUb: inactive; MIN6 prolif: inactive; PREPL inhibitor: inactive

What do the screens show for `Cc1[nH]ccc2c1[nH]c1cc(=O)ccc12`?
RAD52 anneal inh: inactive; DNA FID counter: inactive; UBC13 polyUb: inactive; RAD54 inh: 68; MIN6 prolif: inactive; PREPL inhibitor: inactive; Rad54 DNA ctr: inactive

How did CCOC(=O)c1cnc2c(C)c(Cl)ccc2c1NCCCN1CCOCC1 do in these assays?
RAD52 anneal inh: inactive; DNA FID counter: 54; UBC13 polyUb: inactive; RAD54 inh: 60; MIN6 prolif: inactive; PREPL inhibitor: inactive; Rad54 DNA ctr: inactive

How did COc1cccc(OC)c1C(=O)Nc1sc2c(c1C(N)=O)CCN(Cc1ccccc1)C2 do in these assays?
RAD52 anneal inh: inactive; DNA FID counter: inactive; UBC13 polyUb: inactive; RAD54 inh: inactive; MIN6 prolif: inactive; PREPL inhibitor: inactive

How did COc1ccc(-c2nnc(-c3ccccc3)o2)cc1OC do in these assays?
RAD52 anneal inh: inactive; DNA FID counter: inactive; UBC13 polyUb: inactive; RAD54 inh: inactive; MIN6 prolif: inactive; PREPL inhibitor: inactive

What do the screens show for `COc1cc(NC(=O)c2cccnc2Sc2ccc(C)c(C)c2)cc(OC)c1OC`?
DNA FID counter: inactive; UBC13 polyUb: inactive; RAD54 inh: inconclusive; MIN6 prolif: inactive; PREPL inhibitor: inactive; Rad54 DNA ctr: inactive

What do the screens show for `OCCN1CCN(c2nc(-c3ccccc3O)nc3ccccc23)CC1`?
RAD52 anneal inh: inactive; DNA FID counter: inactive; UBC13 polyUb: inactive; RAD54 inh: 73; MIN6 prolif: inactive; PREPL inhibitor: inactive; Rad54 DNA ctr: inactive
